# According to PubChem BioAssay (NCI):
# This is part of a sample that, as a whole, favours compounds with a hit. Of some 83,000 tested, about 20% had one in any assay.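 Compound tested at a single concentration for 48 hours in 96-well plates; a percent growth value below 10 was scored as active.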 A number with no mark means an inactive call. Calls of active or inactive are those of the source.
# Assays:
# Assay in all cases: NCI-60 one-dose screen, 48 h (100 = growth as untreated, 0 = no growth, -100 = all killed)
# NCI-H226 lung = details: 10 µM
# NCI-H322M lung = details: 10 µM
# HOP-62 NSCLC = details: 10 µM
# NCI-H460 lung = details: 10 µM
# NCI-H522 lung = details: 10 µM
# A549/ATCC NSCLC = details: 10 µM
# COLO 205 colon = details: 10 µM
# DU-145 prostate = details: 10 µM
# K-562 leukemia = details: 10 µM
# SF-268 CNS = details: 10 µM
# SF-295 CNS = details: 10 µM
# SF-539 CNS = details: 10 µM
# HT29 colon = details: 10 µM
# SNB-19 CNS = details: 10 µM
# PC-3 prostate = details: 10 µM
# MOLT-4 leukemia = details: 10 µM
# SR leukemia = details: 10 µM
# RPMI-8226 leukemia = details: 10 µM
# SK-OV-3 ovarian = details: 10 µM
# MDA-MB-468 breast = details: 10 µM unless noted
SMILES,growth (NCI-H226 lung),growth (NCI-H322M lung),growth (HOP-62 NSCLC),growth (NCI-H460 lung),growth (NCI-H522 lung),growth (A549/ATCC NSCLC),growth (COLO 205 colon),growth (DU-145 prostate),growth (K-562 leukemia),growth (SF-268 CNS),growth (SF-295 CNS),growth (SF-539 CNS),growth (HT29 colon),growth (SNB-19 CNS),growth (PC-3 prostate),growth (MOLT-4 leukemia),growth (SR leukemia),growth (RPMI-8226 leukemia),growth (SK-OV-3 ovarian),growth (MDA-MB-468 breast)
C#C[C@]1(O)CC[C@H]2[C@@H]3CC=C4c5sc(Nc6ccc(C(F)(F)F)cn6)nc5CC[C@]4(C)[C@H]3CC[C@@]21C,16.2%,13.7%,10.9%,-35.8% (active),-51.1% (active),7.15% (active),-87% (active),8.36% (active),7.48% (active),23.2%,-68.8% (active),-45.3% (active),-31.8% (active),8.33% (active),1.89% (active),-8.2% (active),1.07% (active),-6.6% (active),-4.49% (active),4.25% (active)
Cc1cc(N=C2NC(=O)/C(=C/c3cc(C(C)(C)C)c(O)c(C(C)(C)C)c3)S2)n[nH]1,10.3%,28.6%,8.56% (active),0.397% (active),-26.1% (active),9.9% (active),-9.38% (active),27.2%,18.3%,32.7%,-0.721% (active),18.9%,9.22% (active),21.1%,10.7%,11%,12.2%,1.11% (active),-27.9% (active),-0.214% (active)
Nc1nnc(-c2c[nH]c3ncc(Br)cc23)c(-c2c[nH]c3ccc(Br)cc23)n1,35.8%,63%,44.5%,26.5%,21.9%,48.7%,0.336% (active),32.5%,15.2%,46%,44.7%,19.9%,30.9%,46.7%,26.6%,5.25% (active),6.57% (active),10.9%,66.6%,8.52% (active)
COc1cc(Nc2nc(O)c(/C=C3\C=Nc4ccccc43)s2)cc(OC)c1OC,-46.5% (active),-47.7% (active),-65.9% (active),-77.6% (active),-13.6% (active),-69.4% (active),-5.44% (active),-57.6% (active),3.33% (active),-38.2% (active),-73.4% (active),-85.3% (active),-50.7% (active),-39.4% (active),-71.9% (active),2.95% (active),2.6% (active),-25.1% (active),-59.3% (active),-19.9% (active)
Cc1cc(N=C2NC(=O)S/C2=C\c2ccc(F)cc2)n[nH]1,17.1%,32.3%,26.7%,5.74% (active),-8.95% (active),18.9%,19.2%,30%,15.4%,29%,12.1%,4.62% (active),6.68% (active),27.4%,6.14% (active),10.5%,8.59% (active),-14.7% (active),44.3%,-5.57% (active)
COc1ccc(C2c3sc4ccc(C)cc4c3Oc3nc(N)nc(N)c32)cc1 (stereo not given),78.5%,89.3%,79.4%,88.8%,57.2%,92.2%,93.7%,102%,50.9%,88.6%,102%,69.6%,99.1%,84.5%,79.8%,89.9%,51.2%,83.6%,89.3%,79.8%
O=C(c1ccccc1)c1ccc2nc(-c3ccccc3Br)[nH]c2c1,-27.8% (active),-96.2% (active),-46.6% (active),-22.4% (active),-74.9% (active),-57.9% (active),-75.5% (active),-76% (active),-3.28% (active),-2.6% (active),11.2%,-96.1% (active),-71.3% (active),4.77% (active),-19.4% (active),-15.3% (active),-22.8% (active),-17.9% (active),24%,-57.2% (active)
Cn1cc(-c2nnc(N)nc2-c2c[nH]c3ccc(F)cc23)c2cc(Br)cnc21,89.3%,79.1%,56.8%,39.7%,23.8%,66.2%,72.6%,89.4%,42.8%,60.1%,41%,64.5%,71.6%,58.3%,56.8%,4.34% (active),9.16% (active),59.1%,98.8%,13.8%
O=C(CN1CCN(c2ncnc3c2cnn3-c2ccccc2)CC1)Nc1ccc(Cl)cc1,67.5%,78.9%,85.7%,53.3%,-83.1% (active),67%,56.7%,57.5%,42.4%,44.3%,80.3%,76.1%,63.4%,66.5%,38.8%,7.06% (active),36.9%,44.4%,79.2%,42.5%
COc1ccc(Cn2cc(C#N)c(N)c2C(C)=O)c(OC)c1,102%,103%,105%,108%,104%,103%,125%,107%,103%,103%,109%,96.2%,117%,105%,97.6%,105%,106%,105%,99.8%,99.5%
Cn1cc(-c2cc3nc(-c4c[nH]c5ccccc45)cc(N)n3n2)c2cc(Cl)ccc21,-30.4% (active),-98.8% (active),-86.4% (active),-58.2% (active),-72.1% (active),-84.6% (active),-89.9% (active),-92.6% (active),0.698% (active),-44.6% (active),-90.9% (active),-92.5% (active),-69.3% (active),-78.2% (active),-85.3% (active),-48.8% (active),-8.96% (active),-25.5% (active),-94.7% (active),-85.9% (active)
C#C[C@]1(O)CC[C@H]2[C@@H]3CC=C4c5sc(Nc6cc(C)cc(C)n6)nc5CC[C@]4(C)[C@H]3CC[C@@]21C,13.8%,14.7%,6.05% (active),-34.3% (active),-79.9% (active),9.23% (active),-95.5% (active),12.9%,4.71% (active),7.69% (active),-75.3% (active),-66% (active),-74.2% (active),-39.1% (active),-4.36% (active),1.29% (active),3.1% (active),-16% (active),-62.4% (active),-39.3% (active)
Cn1cc(/C=C(/SS/C(=C/c2cn(C)c3cccc(C(=O)O)c23)C(=O)O)C(=O)O)c2c(C(=O)O)cccc21,97.7%,102%,103%,110%,92.6%,99.6%,112%,104%,87.4%,101%,105%,98.5%,107%,102%,97.2%,111%,98.7%,105%,114%,103%
O=C(c1ccc(F)cc1)C(c1c[nH]c2ccccc12)c1c[nH]c2ccccc12,36.5%,90.5%,91.5%,33.9%,50.7%,91.7%,97.7%,33.5%,5.35% (active),63%,105%,88%,30.8%,92.6%,41%,26.6%,10.5%,18.9%,99.9%,23.1%
COc1cccc(C(=O)CSc2nc(-c3ccc(OCc4ccccc4)c(OC)c3)c(C#N)c(=O)[nH]2)c1,86.6%,88.3%,92.2%,106%,78.9%,98.5%,115%,107%,90.6%,97.4%,95.2%,94.2%,116%,70.7%,103%,102%,93.9%,102%,94.5%,88.4%
O=C(Nc1ccc(OCc2ccc(F)cc2)cc1)Nc1ccc(Cl)c(C(F)(F)F)c1,15%,21.9%,11.4%,6.77% (active),-20.8% (active),16.4%,-79.2% (active),31.6%,9.32% (active),39%,-30.4% (active),8.73% (active),11.9%,18.3%,-1.21% (active),6.64% (active),-7.46% (active),-1.27% (active),-26.5% (active),-8.31% (active)
